Screening data as filed in PubChem BioAssay.
PTHR1 ag – activates the human parathyroid hormone receptor PTHR1. Potency, µM (titrated, usually from 115 µM), usual class: activators. 0.075% of 410,000 active. Q03431. HEK293 GP2 PTHR1 cells, GloSensor cAMP luminescence, 1 h; further: nearly all actives have a fitted effect of over 55% in size
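HEK-293-derived GP2 cells expressing PTHR1 and a GloSensor cAMP reporter, 3,000/well, plated overnight, given luciferin plus IBMX (each 0.5 mM as added) for 1 h at 37 °C, then compound for 1 h at 37 °C. Luminescence was read after 15 min at room temperature.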
GLP1R inv ag – inverse agonists of human GLP-1 receptor; P43220; HEK293 GLP-1R CRE-luciferase, luminescence, 24 h; GLP-1R form is constitutively active; Potency, µM (doses to about 38.3 µM), actives largely listed as inhibitors; 1.6% of 410,000 active; AID 624417; further: nearly all actives have a fitted effect of over 55% in size
Target sequence (P43220 whole entry, looked up): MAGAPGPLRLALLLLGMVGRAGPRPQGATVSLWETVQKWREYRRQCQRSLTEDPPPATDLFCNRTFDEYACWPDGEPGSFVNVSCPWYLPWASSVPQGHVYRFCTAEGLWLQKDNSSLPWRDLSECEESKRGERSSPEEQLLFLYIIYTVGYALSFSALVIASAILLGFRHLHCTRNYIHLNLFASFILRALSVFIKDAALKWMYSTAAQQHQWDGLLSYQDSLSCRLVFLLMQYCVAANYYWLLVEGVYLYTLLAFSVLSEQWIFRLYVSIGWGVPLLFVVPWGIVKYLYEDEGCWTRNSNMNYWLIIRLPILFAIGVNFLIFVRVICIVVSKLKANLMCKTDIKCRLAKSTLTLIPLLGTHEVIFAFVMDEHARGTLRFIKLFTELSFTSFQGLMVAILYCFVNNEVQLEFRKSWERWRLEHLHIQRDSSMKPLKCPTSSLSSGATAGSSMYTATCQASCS
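Readout was luciferase luminescence, measured 12 min after detection reagent at room temperature. Beforehand, GLP-1R reporter HEK293 cells had sat 12 h, then received compounds for 24 hr at 37 deg C.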
GLP1R ag – activates the human GLP-1 receptor | HEK293 GLP-1R CRE-luciferase, luminescence, 4-6 h; cells express a hypersensitive GLP-1R form | P43220 | Potency, µM (highest dose often 45.6 µM), most hits filed as activators | 0.007% of 380,000 active | AID 624172
HEK293 tox – cytotoxicity counter-screen for GLP-1 receptor inverse agonists; HEK293 cAMP-luciferase reporter cells, luminescence, 24 h; Potency, µM (series often up to 38.3 µM), most hits filed as inhibitors; 0.13% of 410,000 active; AID 624418;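 further: loss of luciferase light is scored as toxicity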
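MLSMR compounds, 24 hr on cells at 37 deg C/5% CO2; luminescence after luciferase reagent (12 min RT). Inhibition counted as the undesired cytotoxic outcome.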
A number is an active result; – = inactive; ? = inconclusive; · = no result given. An excerpt weighted towards active compounds, which were near 1.7% of everything screened. The call rests on the fitted dose curve; in most records, active means well fitted curve in the direction sought with a large enough effect; inconclusive means small, poorly fitted or top-dose-only effect, or another doubt; inactive means no such curve, though single readings can be large; an effect the other way counts as inactive or inconclusive.

SMILES	PTHR1 ag	GLP1R inv ag	GLP1R ag	HEK293 tox
COc1cc(OC)cc(-c2c(-c3ccc(F)cc3)c3cc(-c4cnc(OC)nc4)ccc3n2C)c1	–	–	–	–
C/C=C\C(=O)N(CC)c1ccccc1C	·	·	–	·
Cc1ccccc1N1CCN(Cc2c[nH]c3ccccc23)CC1	3.98µM	?	–	?
COc1ccc2c(c1)[C@H]1[C@H](CO2)[C@H](c2ccccc2)[C@]2(C)C(=O)Nc3ccc(Br)cc3C(=O)N12	–	5.62µM	–	–
O=C(NCC(O)COc1ccc([N+](=O)[O-])cc1)Nc1ccccc1 (configuration not stated)	–	–	–	?
CN(CC(=O)Nc1ccc(C#N)cc1)Cc1ccc(Cl)cc1	–	?	–	–
CC(c1ccccc1)N1CCC(CNC(=S)Nc2cccc(Cl)c2)C1 (configuration not stated)	–	3.2µM	–	?
O=S(=O)(NCCc1csc(-c2ccc(F)cc2)n1)c1ccc(Cl)cc1	–	11.2µM	·	–
COc1ccc2cc3cc(C(=O)N4CCN(Cc5ccc6c(c5)OCO6)CC4)oc3nc2c1	–	10µM	–	–
CC(C)(C)c1ccc(C(=O)NC(=S)N2CCCC2)cc1	–	–	–	–
O=C1C2C(c3ccccc3)CC=CC2[C@H](c2cccc([N+](=O)[O-])c2)N1Cc1ccccc1 (some centres not stated)	–	10µM	–	–
CCCOc1ccc(N2C(=O)CC(N(CCc3ccc(OC)c(OC)c3)C(=S)Nc3ccccc3)C2=O)cc1 (configuration not stated)	–	5.6µM	–	–
CCOc1ccc(CN2CCC(n3nccc3NC(=O)CCCc3ccccc3)CC2)cc1	–	?	–	–
Cc1cc(C)c(NC(=O)CCc2c(C)noc2C)c(C)c1	–	–	–	–
CCOC(=O)c1cc(-c2ccc(F)cc2)n(CCC(=O)NCCc2ccc(C)cc2)c1C	–	?	·	–
O=C(NCC(c1ccco1)N1CCc2ccccc21)C(=O)Nc1ccc(F)cc1F (configuration not stated)	–	4µM	–	–
COc1ccc(N2C(=O)CS(=O)(=O)C23C(=O)N(Cc2c(F)cccc2Cl)c2ccccc23)cc1 (configuration not stated)	–	–	–	–
Cn1cnc(S(=O)(=O)N2CCC(C(=O)Nc3ccc(OC(F)(F)F)cc3)CC2)c1	–	–	·	–
O=C(CN1CCN(CC(=O)Nc2ccc(OCc3ccccc3)cc2)CC1)Nc1ccc(F)cc1	–	8.9µM	–	–
CCOC(=O)C1=C(C)NC(C)=C(C(=O)OCC)C1c1sccc1C	–	7.94µM	–	–
CC1(C)CN(c2ccccc2)N(C(=O)c2ccc(F)cc2)C1=O	–	–	–	–
COC(=O)c1ccc(Cn2c(SCc3ccc(F)cc3)nc3ccncc32)cc1	–	–	·	–
Cc1cccc(COC[C@H](Cc2ccccc2)N2CCN(C(=O)c3cc(Cl)cc(Cl)c3)CCC2=O)c1	–	11µM	–	?
CCC(C)(C)c1ccc(OCCCC[n+]2cccc(C)c2)c(C(C)(C)CC)c1	–	10µM	–	–
Cc1ccc(CNC(=O)CN2C(=O)COc3ccccc32)cc1	–	–	·	–
SMILES	PTHR1 ag	GLP1R inv ag	GLP1R ag	HEK293 tox
CC1CCN(C(=S)NC(=O)c2ccccc2)CC1	–	?	–	?
COc1ccc(NC(C)C(=O)Nc2ccc(C#N)cc2)cc1Cl (configuration not stated)	–	?	–	–
CCN1C(=O)CC(C(=O)Nc2ccc(OC)cc2)SC1=Nc1ccc(C)c(C)c1 (configuration not stated)	–	–	·	–
C[C@H](OC(=O)NCc1ccc(C(F)(F)F)cc1)[C@@H]1O[C@@]2(C)CCC[C@@H]1O2	–	?	–	–
CCOc1ccc(CN2C(=O)c3ccccc3Sc3ccc(C(=O)NCCCN4CCOCC4)cc32)cc1	–	13µM	–	?
CCCCC[C@H](O)/C=C/[C@H]1CCC(=O)[C@@H]1CCCCCCC(=O)N1CCCCC1CO (some centres not stated)	–	?	–	?
CC(C)c1ccc(C2Sc3ccccc3NC3=C2C(=O)c2ccccc23)cc1 (configuration not stated)	–	8.91µM	·	–
CCOc1ccc(-c2cc(C(=O)NCCOC)[nH]n2)c(C)c1	–	–	–	–
CCC(CC)C(=O)N(C)c1c(C)nc2c(OCc3cc(Cl)cc(Cl)c3)cccn12	–	11.2µM	–	–
CCOC(=O)c1ccc(N2C(=O)c3[nH]nc(-c4ccc(C)cc4)c3C2c2ccc(O)cc2)cc1 (configuration not stated)	–	?	–	?
O=[N+]([O-])c1ccc(N/N=C2/CCCCC2c2ccccn2)cc1 (configuration not stated)	–	1.3µM	–	–
CCNCc1nc2cc(Cl)ccc2c(=O)[nH]1	–	10µM	–	?
CCOc1ccc(-c2csc(/C(C#N)=C/c3ccc(Br)cc3)n2)cc1	–	–	·	–
CCN1C[C@@H]2[C@@H]3C(=O)N(Cc4ccccc4)C(=O)[C@@H]3[C@](Cc3ccccc3)(C1=O)N2C(=O)c1ccc(Cl)cc1	–	–	–	–
COc1ccc(CC(=O)Nc2cccc(S(=O)(=O)N3CCOCC3)c2)cc1OC	–	–	–	–
c1ccc2c(OCCCN3CCCCCC3)cccc2c1	–	–	–	?
CC(=O)NC[C@@H]1CN(c2ccc(N3CCOCC3)c(F)c2)C(=O)O1	·	·	–	·
C=CC(=O)N1C/C(=C/c2ccccc2)C(=O)/C(=C\c2ccccc2)C1	–	4.47µM	–	?
CC(NCC(O)COCc1ccc(Cl)cc1)c1ccccc1 (configuration not stated)	–	?	–	–
Cc1cccc(C(=O)N2CCC(=O)N([C@H](COCc3cccc(C(F)(F)F)c3)Cc3ccccc3)CC2)c1	–	11µM	–	?
CCOC(=O)c1[nH]c(C)c(C(=O)N2CCc3c([nH]c4ccccc34)C2c2ccccn2)c1C (configuration not stated)	–	11.2µM	–	–
O=C(NCc1ccc(Cl)cc1)c1ccccc1Oc1ccccc1	–	2.82µM	–	–
CCCOc1ccc(C(=O)C(CN2CCCC2)c2ccccc2)cc1 (configuration not stated)	–	?	–	?
Cc1ccc(-c2cnc(C(O)c3ccc(Cl)cc3C)[nH]2)cc1 (configuration not stated)	–	?	–	–
Nc1nonc1-c1nc2ccccc2n1CC(=O)N/N=C\c1ccc(-c2ccc(Cl)cc2)o1	–	10µM	–	–
COc1cccc(-c2nn(-c3ccccc3)cc2C(=O)Nc2nccs2)c1	–	7.1µM	–	–
CCSc1nc2ccccc2n1Cc1cccc([N+](=O)[O-])c1	–	11.2µM	–	–
Cc1c(Cl)cccc1NS(=O)(=O)c1ccccc1	–	10µM	–	–
CCOC(=O)C1CCCN(S(=O)(=O)c2cc3c4c(c2)CC(=O)N4CCC3)C1 (configuration not stated)	–	–	·	–
COc1ccc(S(=O)(=O)NCCSCc2cccc(C)c2)cc1Br	–	11µM	–	–
